# Data taken from PubChem BioAssay (Tox21).
# Records with an inconclusive call do not appear. Values without a mark were called inactive. Activity calls are given as the source filed them. The call rests on the fitted dose curve.
# Biological target: Beta-2 adrenergic receptor (Homo sapiens) (UniProt P07550)
# Experiment: Adrenergic beta2 receptor (ADRB2) small molecule antagonists, cell-based qHTS assay (AID 1963592); further: nearly all actives have a fitted effect of over 50% in size
# Conditions: CHO-ADRB2 cells, isoproterenol-stimulated cAMP HTRF ratio, 0.5 h; series mostly up to 92.4 µM; activity change, negative = inhibition: at the top concentration
# Text: U.S. Tox21 Program National Center for Advancing Translational Sciences [NCATS] Division of Preclinical Innovation [DPI] U.S. Environmental Protection Agency [EPA] National Institutes of Environmental Health Sciences [NIEHS] National Toxicology Program [NTP] U.S. Food and Drug Administration [FDA] Tox21 Assay Overview: Beta adrenergic receptors (Beta-ARs) belong to the G-protein coupled receptor (GPCR) superfamily, includes three subtypes - beta1, beta2, and beta3. Beta1-AR is the predominant receptor subtype expressed in the heart, and beta2-AR is expressed in the kidney, lung, blood vessel and in the heart, and beta3 is found in the adipocytes. Beta1 and 2 ARs couple to Gs protein and elevate cyclic adenosine mono phosphate (cAMP), which activates protein kinase A and leads to the downstream signaling responsible for the physiological actions. Beta-AR agonists or antagonists are the most prescribed therapeutic agents for heart failure and asthma, and these were one of the first target receptors for the rational drug design. Tox21 10K compound library was screened using the cAMP-Gs dynamic assay (Cisbio Bioassays, Shelton, CT) to identify agonists/antagonists of the Gs-coupled human adrenergic, beta2 receptor (ADRB2) in the CHO-ADRB2 cell line (Codex BioSolutions, Inc. Gaithersburg, MD), which stably over-expresses ADRB2. The principle of cAMP-Gs dynamic assay is based on HTRF technology, which facilitates the fluorescence resonance energy transfer (FRET) between donor Europium cryptate and acceptor d2-labeled cAMP. The cAMP generated within cells competes with the red acceptor, d2-labled cAMP, for binding to the monoclonal anti-cAMP-cryptate (Europium donor). An increase in intracellular cAMP leads to the disruption of FRET signal, and the signal is inversely proportional to the cAMP concentration. Propranolol HCl (Sigma-Aldrich, St. Louis, MO) was used as a positive control in the screening.
# Tox21 Assay Protocol Summary: CHO-ADRB2 cells were dispensed at 1,000/well in 4uL assay medium into white/solid 1536-well plates (Greiner Bio-One North America Inc., Monroe, NC) using a Multidrop Combi dispenser (ThermoFisher Scientific, Waltham, MA). The assay plates were incubated at 37C and 5% CO2 for an overnight (18-20hr). Then positive control and test compounds dissolved in DMSO were transferred to the assay plates at 23nL using a Pintool station (Wako, San Diego, CA). Following the compound and positive control transfer, 1uL agonist-stimulation mix containing 1nM Isoproterenol HCl, 100uM IBMX and 25uM Ro-20-1724 was added to each well of the assay plates using BioRAPTR Flying Reagent Dispenser (FRD, Beckman Coulter, Brea, CA). The assay plates were incubated at room temperature for 0.5hr. Then 2.5ul each d2-labled cAMP and anti-cAMP-cryptate solutions were added separately to each well of the assay plates using an FRD and the assay plates were incubated at room temperature for 1hr. The fluorescence signal was measured at two different wavelengths (665nm and 615nm) using an Envision plate reader (Perkin Elmer, Shelton, CT). Data were expressed as the ratio of 665 nm/615 nm.
# On the % scale 0 is the no-effect control and ±100 the full control effect; potency means the concentration at half of the fitted maximal effect.
# Beta-2 adrenergic receptor (Homo sapiens), sequence (P07550 whole entry, looked up): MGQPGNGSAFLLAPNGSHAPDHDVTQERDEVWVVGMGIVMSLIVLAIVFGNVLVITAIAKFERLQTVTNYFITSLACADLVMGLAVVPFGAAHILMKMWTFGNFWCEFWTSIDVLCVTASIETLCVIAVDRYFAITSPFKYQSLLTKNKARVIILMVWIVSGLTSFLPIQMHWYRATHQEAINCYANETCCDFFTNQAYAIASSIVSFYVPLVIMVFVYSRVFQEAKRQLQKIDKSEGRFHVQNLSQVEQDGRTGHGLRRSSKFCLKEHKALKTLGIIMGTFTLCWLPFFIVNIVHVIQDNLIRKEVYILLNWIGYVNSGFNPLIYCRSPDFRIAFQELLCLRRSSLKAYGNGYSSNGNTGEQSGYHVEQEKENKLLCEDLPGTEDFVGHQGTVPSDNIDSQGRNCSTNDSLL
SMILES,"activity change, negative = inhibition",Potency
CCOP(=S)(OCC)Oc1ccc(Cl)cc1Cl,-1.73%,–
COC(=O)N(C(=O)N1CO[C@@]2(C(=O)OC)Cc3cc(Cl)ccc3C2=N1)c1ccc(OC(F)(F)F)cc1,-4.59%,–
CCCCOC(C)=O,-0.115%,–
CC1(C)C(C(=O)OC(C#N)c2cccc(Oc3ccccc3)c2)C1(C)C (stereo not given),–,inactive
O=C(NC(O)C(Cl)(Cl)Cl)NC(O)C(Cl)(Cl)Cl (stereo not given),8.84% [at 42.5 µM],–
CC(=O)[O-].CC(=O)[O-].CC(=O)[O-].[Cr+3],5.61%,–
O=S1(=O)OCC2C(CO1)C1(Cl)C(Cl)=C(Cl)C2(Cl)C1(Cl)Cl (stereo not given),15.1%,–
CN(C)CCc1c[nH]c2ccccc12,-6.62%,–
CCOc1cc(Oc2ccc(C(F)(F)F)cc2Cl)ccc1[N+](=O)[O-],–,inactive
C=CC(=O)OCCN(C)C,2.02%,–
O=C(O)CCCCCCNC1c2ccccc2CCc2ccccc21,-0.51% [at 42.5 µM],–
CC(C)COP(=O)(OCC(C)C)OCC(C)C,0.0605%,–
Clc1ccc(C(OCCN2CCCCC2)c2ccccc2)cc1 (stereo not given),-9.52% [at 42.5 µM],–
CC(=O)[C@H]1CC[C@H]2[C@@H]3CC[C@H]4C[C@H](O)CC[C@]4(C)[C@H]3C(=O)C[C@]12C,-0.658% [at 42.5 µM],–
ClC1=C(Cl)[C@]2(Cl)[C@H]3[C@H]([C@@H]4C=C[C@H]3C4)[C@@]1(Cl)C2(Cl)Cl,–,inactive
CN(C)c1ccc(N=Nc2ccccc2)cc1,11%,–
CC(C)(C)c1cc([N+](=O)[O-])cc([N+](=O)[O-])c1O,-12.6%,–
CCc1cc2c(s1)-n1c(C)nnc1CN=C2c1ccccc1Cl,0.441% [at 42.5 µM],–
Nc1cc(Cl)ccc1Cl,-0.369%,–
CC(C)NCC(O)c1ccccc1Cl (stereo not given),1.87% [at 42.5 µM],–

SMILES,"activity change, negative = inhibition",Potency
COC(=O)C1=CCCN(C)C1,7.94% [at 42.5 µM],–
CC(C)O.CC(C)O.OCCN(CCO)CCO.OCCN(CCO)CCO.[Ti],0.673%,–
C/C=C/C=O,1.93%,–
COC(=O)C(C)N(C(=O)c1ccco1)c1c(C)cccc1C (stereo not given),-0.313%,–
CCCCc1ccccc1,-0.915%,–
CNC(=O)Oc1cccc(C(C)C)c1,4.76%,–
CN=CNc1ccc(C)cc1C,15.5%,–
CNC(=O)Oc1ccccc1C(C)C,3.88%,–
O=C1CCCCC1Cl (stereo not given),5.26%,–
ClC(Cl)=C(Cl)Cl,1.25%,–
CC(C)NCC(O)c1ccc([N+](=O)[O-])cc1 (stereo not given),–,5.96 µM (active)
O=[N+]([O-])c1cccc2cccc([N+](=O)[O-])c12,-17.8%,–
C=CC(=O)OC,-4.13%,–
NC(=O)C(Cl)(Cl)Cl,0.36%,–
O=[N+]([O-])c1cccc2cccnc12,2.13%,–
CCCCS(=O)(=O)Cl,-7.15%,–
Cc1cc2c3c(c1)C(c1ccccc1)=N[C@@H](NC(=O)c1ccncc1)C(=O)N3CC2,-26.9%,–
CCC(C(N)=O)N1CCCC1=O (stereo not given),-0.0689% [at 42.5 µM],–
CC(C)=CC1C(C(=O)OC(C#N)c2cccc(Oc3ccccc3)c2)C1(C)C (stereo not given),0.202%,–
CN/C(=N\[N+](=O)[O-])NCc1cnc(Cl)s1,6.4%,–
